Assay [1] deals with T1, 3-phosphoinositide-dependent protein kinase 1 (Homo sapiens) (UniProt O15530).
T1 sequence (whole entry): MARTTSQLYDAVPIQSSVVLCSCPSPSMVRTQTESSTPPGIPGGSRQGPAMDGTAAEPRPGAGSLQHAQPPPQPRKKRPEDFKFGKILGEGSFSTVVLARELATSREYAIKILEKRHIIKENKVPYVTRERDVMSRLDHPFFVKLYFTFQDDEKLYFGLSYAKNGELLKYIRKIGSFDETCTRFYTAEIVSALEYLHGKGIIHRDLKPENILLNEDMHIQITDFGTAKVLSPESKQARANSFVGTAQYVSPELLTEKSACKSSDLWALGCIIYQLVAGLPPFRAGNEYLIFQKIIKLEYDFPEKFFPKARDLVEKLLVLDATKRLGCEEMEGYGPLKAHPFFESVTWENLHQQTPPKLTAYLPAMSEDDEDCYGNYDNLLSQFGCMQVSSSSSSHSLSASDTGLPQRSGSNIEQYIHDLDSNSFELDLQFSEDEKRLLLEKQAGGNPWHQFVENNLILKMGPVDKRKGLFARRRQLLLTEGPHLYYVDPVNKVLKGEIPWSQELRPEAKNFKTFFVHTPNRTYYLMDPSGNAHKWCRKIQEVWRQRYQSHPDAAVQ
As to conditions: at 0.1 µM.

Assay [2] deals with cAMP-dependent protein kinase catalytic subunit alpha (Homo sapiens) (UniProt P17612). As to conditions: at 0.1 µM.
Assay [3] has the same target. As to conditions: at 1 µM.
Assay [4] deals with Protein kinase C alpha type (Homo sapiens) (UniProt P17252). As to conditions: at 0.1 µM.
The target is the same in assay [5]. As to conditions: at 1 µM.
Assay [6] addresses Protein kinase C beta type (Homo sapiens) (UniProt P05771). As to conditions: at 0.1 µM.
Assay [7] has the same target. As to conditions: at 1 µM.
In assay [8] the target is Protein kinase C eta type (Homo sapiens) (UniProt P24723). As to conditions: at 0.1 µM.
Chain of Protein kinase C eta type (Homo sapiens) (P24723 whole entry): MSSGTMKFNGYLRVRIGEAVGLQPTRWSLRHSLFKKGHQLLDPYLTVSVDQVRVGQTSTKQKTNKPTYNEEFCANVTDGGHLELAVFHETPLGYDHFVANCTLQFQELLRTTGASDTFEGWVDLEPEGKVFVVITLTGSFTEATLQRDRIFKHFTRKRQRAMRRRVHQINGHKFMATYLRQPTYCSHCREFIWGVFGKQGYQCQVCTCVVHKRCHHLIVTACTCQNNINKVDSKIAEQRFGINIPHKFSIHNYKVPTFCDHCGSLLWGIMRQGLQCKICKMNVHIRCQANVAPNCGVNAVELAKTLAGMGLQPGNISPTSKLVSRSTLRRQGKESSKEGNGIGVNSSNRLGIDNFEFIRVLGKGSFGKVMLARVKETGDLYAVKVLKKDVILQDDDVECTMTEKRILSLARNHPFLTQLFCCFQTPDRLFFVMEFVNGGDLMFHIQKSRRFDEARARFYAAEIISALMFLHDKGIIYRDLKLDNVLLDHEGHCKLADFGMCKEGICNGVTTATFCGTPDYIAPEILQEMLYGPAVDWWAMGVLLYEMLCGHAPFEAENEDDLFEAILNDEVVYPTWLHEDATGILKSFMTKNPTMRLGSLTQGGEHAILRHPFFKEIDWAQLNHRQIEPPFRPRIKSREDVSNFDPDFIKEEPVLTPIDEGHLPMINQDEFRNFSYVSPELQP
Assay [9] shares this target. As to conditions: at 1 µM.
The target of assay [10] is Protein kinase C gamma type (Homo sapiens) (UniProt P05129). As to conditions: at 0.1 µM.
The target is the same in assay [11]. As to conditions: at 1 µM.
The target in assay [12] is T2, Protein kinase C iota type (Homo sapiens) (UniProt P41743).
T2 sequence (whole entry): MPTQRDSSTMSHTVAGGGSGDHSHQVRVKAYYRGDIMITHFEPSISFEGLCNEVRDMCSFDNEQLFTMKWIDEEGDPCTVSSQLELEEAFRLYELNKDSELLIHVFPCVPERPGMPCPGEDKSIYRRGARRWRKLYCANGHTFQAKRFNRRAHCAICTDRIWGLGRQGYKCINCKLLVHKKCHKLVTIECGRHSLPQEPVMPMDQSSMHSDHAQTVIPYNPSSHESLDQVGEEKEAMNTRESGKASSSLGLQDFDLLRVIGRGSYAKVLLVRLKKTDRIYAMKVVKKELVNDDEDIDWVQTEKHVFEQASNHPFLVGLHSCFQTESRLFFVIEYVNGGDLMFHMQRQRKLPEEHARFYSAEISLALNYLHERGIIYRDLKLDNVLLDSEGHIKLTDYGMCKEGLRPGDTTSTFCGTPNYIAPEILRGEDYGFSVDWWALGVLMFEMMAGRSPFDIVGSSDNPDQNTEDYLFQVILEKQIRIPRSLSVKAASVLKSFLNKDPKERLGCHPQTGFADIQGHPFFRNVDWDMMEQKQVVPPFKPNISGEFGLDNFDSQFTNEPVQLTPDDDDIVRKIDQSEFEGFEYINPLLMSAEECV
As to conditions: at 0.1 µM.

In assay [13] the target is T2, Protein kinase C iota type (Homo sapiens). As to conditions: at 1 µM.
In assay [14] the target is Protein kinase C theta type (Homo sapiens) (UniProt Q04759). As to conditions: at 0.1 µM.
Chain of Protein kinase C theta type (Homo sapiens) (Q04759 whole entry, looked up): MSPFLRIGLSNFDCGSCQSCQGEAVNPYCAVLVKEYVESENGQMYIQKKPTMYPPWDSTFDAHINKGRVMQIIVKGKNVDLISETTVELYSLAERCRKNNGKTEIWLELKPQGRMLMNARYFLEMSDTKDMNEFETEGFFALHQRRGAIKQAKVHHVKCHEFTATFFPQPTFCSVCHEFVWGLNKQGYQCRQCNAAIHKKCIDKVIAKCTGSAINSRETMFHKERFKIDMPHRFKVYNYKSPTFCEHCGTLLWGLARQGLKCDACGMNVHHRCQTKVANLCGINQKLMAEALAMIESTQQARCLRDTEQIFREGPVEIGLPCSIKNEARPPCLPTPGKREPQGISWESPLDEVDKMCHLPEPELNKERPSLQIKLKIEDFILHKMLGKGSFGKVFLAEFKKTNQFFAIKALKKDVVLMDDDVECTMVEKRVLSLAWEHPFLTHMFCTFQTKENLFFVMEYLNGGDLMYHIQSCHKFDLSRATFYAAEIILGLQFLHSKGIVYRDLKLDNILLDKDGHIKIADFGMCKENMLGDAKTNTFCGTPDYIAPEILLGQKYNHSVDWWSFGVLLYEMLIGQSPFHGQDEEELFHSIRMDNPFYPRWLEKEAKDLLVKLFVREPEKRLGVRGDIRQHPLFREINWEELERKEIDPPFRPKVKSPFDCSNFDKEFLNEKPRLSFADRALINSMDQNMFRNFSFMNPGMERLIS
The target is the same in assay [15]. As to conditions: at 1 µM.
The target in assay [16] is Protein kinase C beta type (Homo sapiens) (UniProt P05771). As to conditions: at 0.1 µM. This is another data set of the same source.
Chain of Protein kinase C beta type (Homo sapiens) (P05771 2-671 limits assumed): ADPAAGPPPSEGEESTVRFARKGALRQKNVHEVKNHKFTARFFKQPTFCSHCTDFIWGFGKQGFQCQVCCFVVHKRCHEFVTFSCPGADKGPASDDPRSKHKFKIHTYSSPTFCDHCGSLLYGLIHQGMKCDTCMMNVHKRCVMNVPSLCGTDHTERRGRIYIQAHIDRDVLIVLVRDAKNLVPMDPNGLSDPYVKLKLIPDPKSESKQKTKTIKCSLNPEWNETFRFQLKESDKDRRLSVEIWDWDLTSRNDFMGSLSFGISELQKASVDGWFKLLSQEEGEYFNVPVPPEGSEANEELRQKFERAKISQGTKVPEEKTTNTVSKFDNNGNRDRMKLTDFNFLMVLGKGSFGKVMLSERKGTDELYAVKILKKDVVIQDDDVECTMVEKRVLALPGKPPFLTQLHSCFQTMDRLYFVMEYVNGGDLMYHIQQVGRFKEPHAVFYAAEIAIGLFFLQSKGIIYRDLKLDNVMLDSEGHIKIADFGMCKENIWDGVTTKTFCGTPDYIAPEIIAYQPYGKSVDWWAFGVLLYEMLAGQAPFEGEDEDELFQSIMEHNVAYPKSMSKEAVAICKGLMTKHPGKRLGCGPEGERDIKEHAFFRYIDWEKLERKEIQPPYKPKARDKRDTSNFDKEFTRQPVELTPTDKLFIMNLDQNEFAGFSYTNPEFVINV
The target is the same in assay [17]. As to conditions: at 1 µM. This is another data set of the same source.
Assay [18] addresses T3, Serine/threonine-protein kinase D1 (Homo sapiens) (UniProt Q15139).
T3 sequence (whole entry): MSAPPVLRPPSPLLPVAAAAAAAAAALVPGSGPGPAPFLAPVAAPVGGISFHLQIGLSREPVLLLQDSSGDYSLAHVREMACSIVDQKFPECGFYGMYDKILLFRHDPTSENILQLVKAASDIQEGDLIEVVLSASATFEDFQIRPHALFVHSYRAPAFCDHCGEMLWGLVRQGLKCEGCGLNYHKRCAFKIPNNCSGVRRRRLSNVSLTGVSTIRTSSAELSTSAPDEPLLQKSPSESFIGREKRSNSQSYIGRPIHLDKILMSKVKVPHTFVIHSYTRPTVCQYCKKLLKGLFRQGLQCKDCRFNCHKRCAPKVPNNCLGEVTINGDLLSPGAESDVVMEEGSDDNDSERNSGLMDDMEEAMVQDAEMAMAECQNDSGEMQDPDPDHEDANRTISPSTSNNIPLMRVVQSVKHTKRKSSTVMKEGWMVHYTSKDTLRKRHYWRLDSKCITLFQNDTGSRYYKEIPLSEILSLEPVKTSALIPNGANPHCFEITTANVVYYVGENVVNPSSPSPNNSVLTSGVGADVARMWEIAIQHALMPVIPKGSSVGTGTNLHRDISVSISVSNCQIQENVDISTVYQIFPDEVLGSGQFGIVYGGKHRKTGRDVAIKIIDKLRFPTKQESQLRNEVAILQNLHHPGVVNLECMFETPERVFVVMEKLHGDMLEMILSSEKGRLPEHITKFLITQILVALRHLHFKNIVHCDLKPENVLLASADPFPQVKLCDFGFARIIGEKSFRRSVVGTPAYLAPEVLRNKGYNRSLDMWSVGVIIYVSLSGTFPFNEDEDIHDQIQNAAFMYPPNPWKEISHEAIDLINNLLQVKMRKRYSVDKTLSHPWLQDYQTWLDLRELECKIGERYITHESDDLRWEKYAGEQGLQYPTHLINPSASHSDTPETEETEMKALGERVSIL
As to conditions: at 0.1 µM.

The target in assay [19] is T3, Serine/threonine-protein kinase D1 (Homo sapiens). As to conditions: at 1 µM.
In assay [20] the target is T4, Serine/threonine-protein kinase D2 (Homo sapiens) (UniProt Q9BZL6).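 Further: reported percent inhibition values are means, part of the GSK PKIS kinase panel screen.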
T4 sequence (whole entry): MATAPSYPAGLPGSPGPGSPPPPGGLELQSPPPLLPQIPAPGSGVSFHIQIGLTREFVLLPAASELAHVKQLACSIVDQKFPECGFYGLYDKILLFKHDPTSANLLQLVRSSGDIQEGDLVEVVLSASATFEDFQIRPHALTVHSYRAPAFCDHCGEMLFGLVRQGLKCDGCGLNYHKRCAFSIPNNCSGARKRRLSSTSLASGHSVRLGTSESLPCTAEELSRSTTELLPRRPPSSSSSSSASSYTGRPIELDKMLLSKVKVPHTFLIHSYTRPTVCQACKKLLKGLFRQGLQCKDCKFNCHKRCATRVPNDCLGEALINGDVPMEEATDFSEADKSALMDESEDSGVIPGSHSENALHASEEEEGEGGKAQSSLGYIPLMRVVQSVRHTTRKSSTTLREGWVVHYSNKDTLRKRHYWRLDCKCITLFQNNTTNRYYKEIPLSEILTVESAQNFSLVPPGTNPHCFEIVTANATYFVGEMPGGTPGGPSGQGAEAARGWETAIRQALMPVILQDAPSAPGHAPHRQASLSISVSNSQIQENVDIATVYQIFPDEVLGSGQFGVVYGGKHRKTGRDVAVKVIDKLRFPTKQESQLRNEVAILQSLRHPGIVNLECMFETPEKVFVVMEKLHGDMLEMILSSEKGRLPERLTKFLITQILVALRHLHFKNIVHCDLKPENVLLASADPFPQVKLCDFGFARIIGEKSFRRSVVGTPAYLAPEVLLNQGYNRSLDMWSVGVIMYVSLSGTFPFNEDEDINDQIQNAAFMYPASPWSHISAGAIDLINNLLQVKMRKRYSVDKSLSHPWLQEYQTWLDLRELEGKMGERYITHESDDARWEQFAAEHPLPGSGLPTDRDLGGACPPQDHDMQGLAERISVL
As to conditions: at 0.1 µM.

A word on the inhibition: it is the drop in the measured response relative to a control, in per cent. With `NS(=O)(=O)c1cccc(Nc2cc(-c3ccc(F)cc3)n[nH]2)c1`, the inhibition in [1] stood at 0.96%; in assay [2], 5.01%; in assay [3], 6.49%; in assay [4] it was 0.02%; in assay [5] it was 1.69%; in [6], 2.83%. Moreover, the inhibition in [7] was 6%; in assay [8], 2.29%; in assay [9], 5.6%; in [10], 4.38%; in [11], 2.43%; in assay [12] it was 1.19%. The inhibition in assay [13] is 0.46%; in assay [14], 3.52%; in assay [15] it was 8.77%; in [16], 1.7%; in assay [17] it was 3.53%; in [18], -0.81%. Also, the inhibition in [19] amounted to 4.04%; in assay [20] it was 2.47%.
As to `NS(=O)(=O)c1ccc(-c2cc3ccncc3cc2OCc2ccccc2)cc1`, the inhibition worked out at 3.11% in assay [1]; 1.4% in assay [2]; 0.52% in [3]; 0.12% in [4]; 1.77% in assay [5]; 0.43% in [6]. In addition, the inhibition was 3.25% in assay [7]; 4.33% in assay [8]; 3.62% in assay [9]; 1.21% in [10]; 4.49% in [11]; 0.19% in assay [12]. The inhibition in assay [13] came to 0.28%; in assay [14] it was 1.18%; in assay [15], 2.98%; in assay [16], 0.66%; in assay [17] it was 1.74%; in assay [18] it was 2.19%. The inhibition in [19] stood at 2.75%; in assay [20] it was 2.47%.
For `CN(C)c1cc2c(Nc3ccc4c(cnn4Cc4ccccc4)c3)ncnc2cn1`, the inhibition in assay [1] was 2.47%; in assay [2], 1.45%; in assay [3], 1.92%; in [4], -0.01%; in [5] it was 0.82%; in [6], 0.49%. Besides, the inhibition in assay [7] was 1.62%; in assay [8], -1.26%; in [9], 1.17%; in assay [10], 0.1%; in [11] it was -1.38%; in assay [12], 0.79%. Further, the inhibition worked out at 1.74% in [13]; 0.5% in [14]; 0.28% in assay [15]; 0.51% in assay [16]; 0.93% in assay [17]; 2.68% in [18]. Further, the inhibition in assay [19] came to 5.12%; in assay [20], 3.3%.
Take `CCS(=O)(=O)c1ccc(OC)c(Nc2nccc(N(C)c3ccc4c(C)n[nH]c4c3)n2)c1`: the inhibition in [1] is -0.7%; in assay [2] it was 2.41%; in [3] it was 0.84%; in assay [4], 0.55%; in [5] it was 1.48%; in assay [6], 0.4%. Also, the inhibition is -2.93% in assay [7]; 3.8% in assay [8]; 6.38% in assay [9]; 0.63% in [10]; 3.15% in assay [11]; 2.77% in assay [12]. Besides, the inhibition in assay [13] is 2.66%; in [14] it was 2.68%; in assay [15] it was 2.9%; in assay [16], 1.61%; in [17], 2.71%; in [18] it was 4.99%. Moreover, the inhibition in assay [19] came out at 6.33%; in assay [20] it was 4.18%.
Regarding `COc1ccc(-c2nn3ncccc3c2-c2ccnc(Nc3cccc(C(F)(F)F)c3)n2)cc1`, the inhibition in assay [1] was -0.15%; in assay [2] it was 2.04%; in assay [3] it was 2.61%; in assay [4] it was 0.27%; in assay [5] it was 1.31%; in [6], 1.46%. Moreover, the inhibition came out at 2.39% in assay [7]; 0.87% in assay [8]; 0.72% in [9]; 2.97% in assay [10]; 1.55% in assay [11]; 0.94% in assay [12]. For the same molecule, the inhibition was -0.08% in assay [13]; 1.65% in assay [14]; 0.8% in assay [15]; 1.35% in assay [16]; 2.07% in [17]; 3.56% in assay [18]. Further, the inhibition in [19] was 3.79%; in [20], 1.6%.
Consider `OCc1ccc(-c2nc(-c3ccccn3)c(-c3ccc4c(c3)OCO4)[nH]2)cc1`, for which the inhibition in [1] is 3.18%; in [2], 1.99%; in [3], 1.95%; in assay [4] it was 1.27%; in assay [5], 2.06%; in assay [6] it was 0.21%. Moreover, the inhibition in assay [7] is 0.2%; in [8], 3.79%; in assay [9], 1.71%; in [10] it was 1.49%; in assay [11] it was 1.5%; in assay [12], 2.1%. Moreover, the inhibition was 3.65% in [13]; 2.3% in [14]; 0.86% in [15]; 0.63% in assay [16]; 0.97% in assay [17]; 4.39% in [18]. The inhibition is 8.27% in assay [19] and 4.75% in assay [20].
As for `N#Cc1cccc(Nc2nccc(-c3cnn4ncccc34)n2)c1`, the inhibition came to 2.83% in assay [1]; 2.6% in assay [2]; 12.8% in assay [3]; 26.2% in assay [4]; 72.8% in [5]; 2.69% in [6]. The inhibition in assay [7] was 20%; in assay [8] it was 7.07%; in assay [9], 31.9%; in assay [10], 6.2%; in [11], 31.2%; in assay [12] it was 0.78%. For the same molecule, the inhibition worked out at 1.84% in assay [13]; 3.95% in assay [14]; 14.2% in [15]; 6.33% in [16]; 30.2% in [17]; 7.68% in assay [18]. Moreover, the inhibition in [19] was 49.5%; in assay [20], 7.36%.

Values taken from ChEMBL document CHEMBL1961873, “Compounds: GSK PKIS; Assays: Nanosyn kinase panel” (2012).
